This note sets out measurements from PubChem BioAssay (Tox21).

Where “and” joins values, the source holds several entries; their conditions need not be identical. Equal values may be shown once. Results filed as inconclusive are left out. Entries that show only a call come without a potency. Where a structure was tested more than once in an assay, its records may differ in their call. Calls of active or inactive are those of the source. Calls follow the shape of the dose curve; as a rule, active = well fitted cell-killing curve with a large enough effect in the repeat runs; inconclusive = weak or mixed curves, or effect the other way; inactive = no such curve, though single readings can be large or run the other way.
Potency is read from the fitted curve at half-maximal effect.

The assay in a line: qHTS assay to identify small molecule agonists of the RXR signaling pathway - cell viability counter screen (AID 1159529). Also: nearly all actives have a fitted effect of over 50% in size. Conditions: RXR-alpha-bla HEK293T viability, CellTiter-Glo, 16 h; series mostly up to 76.8 µM. The source says: National Center for Advancing Translational Sciences [NCATS]
NIH Chemical Genomics Center [NCGC]
U.S. Environmental Protection Agency [EPA]
National Institutes of Environmental Health Sciences [NIEHS]
National Toxicology Program [NTP]
U.S. Food and Drug Administration [FDA]
The Retinoid X receptor (RXR), a nuclear hormone receptor expressed in liver, spleen, placenta, epidermis, central nervous system. These receptors are able to form homo and heterodimers with other nuclear receptors and due to this heterodimerizing ability, RXR functions as master regulators producing diverse physiological effects. Three subtypes of RXR exist; alpha, beta and gamma. Retinoid X receptor alpha (RXR-alpha) has potential roles in metabolic signaling pathways, skin alopecia, dermal cysts, cardiac development, insulin sensitization etc. Therefore screening environmental chemicals on RXR-alpha signaling can be used for the studies focused on such therapeutic applications. For quantification of RXR-alpha ligands signaling, GeneBLAzer RXR alpha-UAS-bla HEK 293T (Life Technologies, Carlsbad, CA) cells containing a beta-lactamase reporter-gene under control of Retinoid X receptor-alpha response element were used to screen Tox21 10K library. The cytotoxicity of the Tox21 compound library against the RXR-alpha HEK 293T cell line was tested in parallel by measuring cell viability using CellTiter-Glo assay (Promega Corporation, Madison, WI) in the same wells.
Tox21 Assay Protocol Summary:
RXR-alpha HEK 293T cells were dispensed at 2,000 cells/6 uL of assay medium containing 2% charcoal-stripped FBS using a Multidrop Combi (ThermoFisher Scientific, Waltham, MA) dispenser. The assay was performed in black wall/clear-bottom 1536-well plates (Greiner Bio-One North America Inc. Monroe, NC). Tetraoctyl ammonium bromide was used as a positive control in the cytotoxicity screen. After the assay plates were incubated at 37 C and 5% CO2 for 5 hr, 23 nL of compounds dissolved in DMSO, positive control or DMSO only were transferred to the assay plate by a Pintool station (Kalypsys, San Diego, CA). The assay plates were incubated at 37 C and 5% CO2 for 16 hr. One uL of LiveBLAzer B/G FRET substrate (Life Technologies) was added using a Flying Reagent Dispenser (FRD) (Aurora Discovery, San Diego, CA) and the plates were incubated at room temperature for 2 hr. Fluorescence intensity (405 nm excitation, 460/530 nm emission) was measured using an Envision plate reader (PerkinElmer, Shelton, CT). For cytotoxicity, 4 uL/well of CellTiter-Glo reagent was added into the assay plates using an FRD. After 30 min incubation at room temperature, the luminescence intensity was measured using a ViewLux plate reader (PerkinElmer).
A general note: In qHTS, concentration-response curves come from the screen itself.
For `O=[N+]([O-])O`, the Potency entry is “inactive”.
Next, `O=C(O)CC(O)(CC(=O)O)C(=O)O`: “inactive”; `CCCC[n+]1ccc(C)cc1`: “inactive and 34.5 µM (active)”.
Regarding `O=C(O)C(Cl)Cl`, the Potency entry is “inactive”.
As for `Cc1cc(Cl)ccc1OCC(=O)O`, the Potency result was “inactive”.
For the compound `CCCC[n+]1cccc(C)c1`, the Potency result is “inactive”.
In the case of `Oc1ccccc1-c1ccccc1`, the Potency result is “inactive”.
On to `Cc1cc(Cl)ccc1N`, for which the Potency entry was “inactive”.
`O=C(O)c1nc(Cl)ccc1Cl`: the Potency result is “inactive”.
Consider `CCCCCCn1cc[n+](C)c1`, for which the Potency result is “inactive”.
In the case of `O=C(O)C(Cl)(Cl)Cl`, the Potency entry was “inactive”.
For the compound `CCCCn1cc[n+](C)c1C`, the Potency result is “inactive”.
For `CCCC[n+]1ccccc1C`, the Potency entry is “inactive”.
Turning to `O=P1(N(CCCl)CCCl)NCCCO1` (stereo not given), the Potency result is “inactive”.
Turning to `CCCn1cc[n+](C)c1`, the Potency entry is “inactive”.
Regarding `COP(=O)(OC)OC=C(Cl)Cl`, the Potency result is “inactive”.
As for `Nc1ccccc1`, the Potency entry is “inactive”.
For the compound `CCC[N+]1(C)CCCC1`, the Potency result is “inactive”.
The same measure for `CC(Cl)(Cl)C(=O)O`: “inactive”; for `O=[N+]([O-])c1ccccc1O`: “inactive”; for `CCCCCCCCCCCC(=O)O`: “inactive”.
Regarding `CCCC[N+]1(C)CCCC1`, the Potency entry was “inactive”.
On to `CCCCn1cc[n+](C)c1`, for which the Potency result is “inactive”.
Take `O=C(O)COc1ccc(Cl)cc1Cl`: the Potency entry was “inactive”.
As for `CCCCCC[n+]1ccccc1`, the Potency was 55.5 µM (active) and 49.3 µM (active) and inactive.
For the compound `CC(=O)O`, the Potency entry was “inactive”.
For `OCCOc1ccccc1`, the Potency result is “inactive”.
Regarding `O=C(O)CCl`, the Potency entry is “inactive”.
Regarding `C[N+](C)(C)Cc1ccccc1`, the Potency result was “inactive”.
As to `CCNc1nc(Cl)nc(NCC)n1`, the Potency entry is “inactive”.
For `Nc1ccc(Cl)cc1`, the Potency result is “inactive”.
With `C=CCOC(Cn1ccnc1)c1ccc(Cl)cc1Cl` (stereo not given), the Potency entry is “inactive”.
For the compound `CCCCCCCCCCCCCC[P+](CCCCCC)(CCCCCC)CCCCCC`, the Potency was 8.75 µM (active) and 15.6 µM (active).
With `Nc1ccc(-c2ccc(N)c(Cl)c2)cc1Cl`, the Potency result is “inactive”.
On to `CCn1cc[n+](C)c1C`, for which the Potency result was “inactive”.
Turning to `CCCC[N+]1(C)CCCCC1`, the Potency result was “inactive”.
Turning to `CC[n+]1ccccc1`, the Potency entry is “inactive”.
As for `Oc1cccc2cccnc12`, the Potency is 780 nM (active) and 692 nM (active) and inactive.
For the compound `CN(C)[C@@H]1C(=O)C(C(N)=O)=C(O)[C@@]2(O)C(=O)C3=C(O)c4c(O)cccc4[C@@](C)(O)[C@H]3[C@H](O)[C@@H]12`, the Potency entry was “inactive”.
As to `CCCCCCCCn1cc[n+](C)c1`, the Potency entry was “inactive”.
